Experimental data: PubChem BioAssay (NCI)
The panel holds about 83,000 compounds, 20% with a hit somewhere; the sample as a whole holds those more often.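 Assay: single dose, 48 h. Readout: percent growth (0 = no net growth; negative = cell death). Active: <10.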 Calls of active or inactive are those of the source.

Assays:
Experiment in all cases: NCI-60 one-dose screen, 48 h (100 = growth as untreated, 0 = no growth, -100 = all killed)
Settings in all cases: 10 µM unless noted
NCI-H23 lung = system: NCI-H23 lung
NCI-H226 lung = system: NCI-H226 lung
HOP-62 NSCLC = system: HOP-62 NSCLC
NCI-H460 lung = system: NCI-H460 lung
HOP-92 NSCLC = system: HOP-92 NSCLC
NCI-H522 lung = system: NCI-H522 lung
A549/ATCC NSCLC = system: A549/ATCC NSCLC
786-0 renal = system: 786-0 renal
COLO 205 colon = system: COLO 205 colon
DU-145 prostate = system: DU-145 prostate
K-562 leukemia = system: K-562 leukemia
MALME-3M melanoma = system: MALME-3M melanoma
MDA-MB-231 breast = system: MDA-MB-231 breast
SF-268 CNS = system: SF-268 CNS
SF-539 CNS = system: SF-539 CNS
UACC-257 melanoma = system: UACC-257 melanoma
M14 melanoma = system: M14 melanoma
RXF 393 renal = system: RXF 393 renal
SF-295 CNS = system: SF-295 CNS

Measured: growth

Cc1ccc(S(=O)(=O)N(CCc2ccc(Cl)cc2)S(=O)(=O)c2ccc(C)cc2)cc1
inactive: NCI-H23 lung 90.9% | NCI-H226 lung 75.2% | HOP-62 NSCLC 103% | NCI-H460 lung 101% | HOP-92 NSCLC 88.1% | NCI-H522 lung 77.4% | A549/ATCC NSCLC 88.3% | 786-0 renal 94.4% | COLO 205 colon 111% | DU-145 prostate 105% | K-562 leukemia 70% | MALME-3M melanoma 93% | MDA-MB-231 breast 108% | SF-268 CNS 99.8% | SF-539 CNS 96.8% | UACC-257 melanoma 92.4% | M14 melanoma 106%

S=c1[nH]nc(CSc2ncnc3c2c(-c2ccccc2)cn3-c2ccc(Cl)cc2)o1
inactive: NCI-H23 lung 92.7% | NCI-H226 lung 89.5% | HOP-62 NSCLC 91% | NCI-H460 lung 99.4% | HOP-92 NSCLC 92.9% | NCI-H522 lung 89.5% | A549/ATCC NSCLC 98.5% | 786-0 renal 102% | COLO 205 colon 99.1% | DU-145 prostate 106% | K-562 leukemia 92.3% | MALME-3M melanoma 98.5% | MDA-MB-231 breast 94.3% | RXF 393 renal 125% | SF-268 CNS 97.5% | SF-295 CNS 102% | SF-539 CNS 94.7% | UACC-257 melanoma 105% | M14 melanoma 100%

O=C(/C=C/c1cccc(Br)c1)c1ccccc1
inactive: NCI-H23 lung 98.7% | NCI-H226 lung 92.8% | HOP-62 NSCLC 70% | NCI-H460 lung 104% | HOP-92 NSCLC 79% | NCI-H522 lung 64.1% | A549/ATCC NSCLC 72.7% | 786-0 renal 72.3% | COLO 205 colon 99.7% | DU-145 prostate 92.1% | MALME-3M melanoma 99.3% | MDA-MB-231 breast 92.7% | RXF 393 renal 89.9% | SF-268 CNS 89% | SF-295 CNS 94.9% | SF-539 CNS 103% | UACC-257 melanoma 81.7% | M14 melanoma 91.1%

Nc1nc(SCc2ccccc2)c2ncn(C3CCCC3)c2n1
inactive: NCI-H23 lung 85.7% | NCI-H226 lung 110% | HOP-62 NSCLC 107% | NCI-H460 lung 98.8% | HOP-92 NSCLC 106% | NCI-H522 lung 76.8% | A549/ATCC NSCLC 107% | 786-0 renal 98.8% | COLO 205 colon 116% | DU-145 prostate 101% | K-562 leukemia 104% | MALME-3M melanoma 121% | MDA-MB-231 breast 106% | RXF 393 renal 99.5% | SF-268 CNS 121% | SF-295 CNS 101% | SF-539 CNS 91.2% | UACC-257 melanoma 129% | M14 melanoma 129%

COCCOc1ccc(-c2nc3ccc(-c4nc5ccc(N6CCN(C)CC6)cc5[nH]4)cc3[nH]2)cc1
active: NCI-H23 lung -4.24% | NCI-H226 lung -8.04% | NCI-H522 lung -41.9% | COLO 205 colon -10.9% | MALME-3M melanoma -38.9% | MDA-MB-231 breast 8.21% | RXF 393 renal -62.8% | SF-268 CNS 7.43% | SF-539 CNS -30.7% | UACC-257 melanoma 8.32% | M14 melanoma 1.05%
inactive: HOP-62 NSCLC 14.2% | NCI-H460 lung 35.9% | HOP-92 NSCLC 26.4% | A549/ATCC NSCLC 67.9% | 786-0 renal 26.8% | DU-145 prostate 29.7% | SF-295 CNS 48.4%

COc1ccc(-c2cc(-c3ccc(N(C)C)cc3)nc(NC(=O)c3ccncc3)n2)cc1
inactive: NCI-H23 lung 91.8% | NCI-H226 lung 82.6% | HOP-62 NSCLC 103% | NCI-H460 lung 99.7% | HOP-92 NSCLC 62.8% | NCI-H522 lung 90.7% | A549/ATCC NSCLC 93.7% | 786-0 renal 97.1% | COLO 205 colon 111% | DU-145 prostate 102% | K-562 leukemia 95% | MALME-3M melanoma 119% | MDA-MB-231 breast 111% | RXF 393 renal 87.3% | SF-268 CNS 98.1% | SF-295 CNS 105% | SF-539 CNS 96.8% | UACC-257 melanoma 108% | M14 melanoma 104%

O=C(CCN1CCOCC1)Nc1ccc(Cn2nnc3c2C(=O)c2nnn(Cc4ccc(NC(=O)CCN5CCOCC5)cc4)c2C3=O)cc1
inactive: NCI-H226 lung 86.5% | HOP-62 NSCLC 70.9% | NCI-H460 lung 13.3% | A549/ATCC NSCLC 84.8% | 786-0 renal 98.5% | DU-145 prostate 60.6% | RXF 393 renal 65.5% | SF-295 CNS 50.8% | M14 melanoma 35.9%
active: NCI-H23 lung -20.9% | HOP-92 NSCLC -20% | NCI-H522 lung -28.9% | COLO 205 colon -73.8% | MALME-3M melanoma -69.9% | MDA-MB-231 breast -4.23% | SF-268 CNS 1.49% | UACC-257 melanoma -80.5%

NS(=O)(=O)c1ccc(Nc2nc3n[nH]c(Nc4ccccc4)c3c(=O)[nH]2)cc1
inactive: NCI-H23 lung 94.9% | NCI-H226 lung 92.5% | HOP-62 NSCLC 90.8% | NCI-H460 lung 103% | HOP-92 NSCLC 102% | NCI-H522 lung 90.4% | A549/ATCC NSCLC 103% | 786-0 renal 101% | COLO 205 colon 96.6% | DU-145 prostate 102% | K-562 leukemia 96% | MALME-3M melanoma 103% | MDA-MB-231 breast 97.7% | RXF 393 renal 115% | SF-268 CNS 97% | SF-295 CNS 102% | SF-539 CNS 97.1% | UACC-257 melanoma 97% | M14 melanoma 94.2%

CCOC(=O)CC(C)=N
inactive: NCI-H23 lung 118% | NCI-H226 lung 106% | HOP-62 NSCLC 107% | NCI-H460 lung 109% | HOP-92 NSCLC 99.4% | NCI-H522 lung 92% | A549/ATCC NSCLC 101% | 786-0 renal 103% | COLO 205 colon 108% | DU-145 prostate 121% | K-562 leukemia 110% | MALME-3M melanoma 99.9% | MDA-MB-231 breast 103% | SF-268 CNS 130% | SF-295 CNS 111% | SF-539 CNS 97.6% | UACC-257 melanoma 102% | M14 melanoma 102%

CC(=O)OCC1OC(OC2=C(CC=C(Cl)Cl)C(=O)c3ccccc3C2=O)C(OC(C)=O)C(OC(C)=O)C1OC(C)=O (configuration not stated)
active: HOP-92 NSCLC -9.2% | NCI-H522 lung 3.88% | K-562 leukemia -12.5%
inactive: NCI-H23 lung 105% | NCI-H226 lung 85% | HOP-62 NSCLC 92.7% | NCI-H460 lung 95.1% | A549/ATCC NSCLC 102% | 786-0 renal 102% | COLO 205 colon 97.6% | DU-145 prostate 104% | MALME-3M melanoma 51.6% | MDA-MB-231 breast 69.5% | SF-268 CNS 88.8% | SF-539 CNS 90.5% | UACC-257 melanoma 94% | M14 melanoma 110%

CN1CCN(Cc2ccc(NC(=O)c3cncc(C#Cc4cncc5nccnc45)c3)cc2C(F)(F)F)CC1
inactive: NCI-H23 lung 33.8% | HOP-62 NSCLC 53.5% | NCI-H460 lung 34.5% | NCI-H522 lung 43.8% | A549/ATCC NSCLC 70.8% | 786-0 renal 73.1% | DU-145 prostate 47.7% | K-562 leukemia 10.4% | MDA-MB-231 breast 26.9% | RXF 393 renal 28.1% | SF-268 CNS 58.9% | SF-295 CNS 70.7% | SF-539 CNS 26.9% | UACC-257 melanoma 35.5%
active: NCI-H226 lung 5.97% | HOP-92 NSCLC -11.9% | COLO 205 colon 2.52% | MALME-3M melanoma -17.7% | M14 melanoma 9.82%

CCCN(CCC)CN(CCC)CCC
inactive: NCI-H23 lung 96.5% | NCI-H226 lung 95.3% | HOP-62 NSCLC 113% | NCI-H460 lung 107% | HOP-92 NSCLC 91.8% | NCI-H522 lung 101% | A549/ATCC NSCLC 91.1% | 786-0 renal 94.8% | COLO 205 colon 116% | DU-145 prostate 106% | K-562 leukemia 95.6% | MALME-3M melanoma 97.6% | RXF 393 renal 98.2% | SF-268 CNS 102% | SF-295 CNS 107% | SF-539 CNS 102% | UACC-257 melanoma 100% | M14 melanoma 102%

CC#CC#Cc1cccc(=O)o1
inactive: NCI-H23 lung 40.4% | NCI-H226 lung 74.4% | HOP-62 NSCLC 110% | NCI-H460 lung 83.5% | HOP-92 NSCLC 35.3% | NCI-H522 lung 59.2% | A549/ATCC NSCLC 104% | 786-0 renal 83.5% | COLO 205 colon 46.8% | DU-145 prostate 100% | K-562 leukemia 73.8% | MALME-3M melanoma 78.9% | MDA-MB-231 breast 45% | RXF 393 renal 47.3% | SF-268 CNS 50.4% | SF-295 CNS 96.1% | SF-539 CNS 76.4% | UACC-257 melanoma 72.6% | M14 melanoma 74.9%
